Screening data from PubChem.
Sampled rows, rich in hits. Any-hit rate of the full collection: about 17%.
ClpP mod: qHTS Assay for Activators of ClpP | ATP-dependent Clp protease proteolytic subunit (Bacillus subtilis (strain 168)), P80244 | purified B. subtilis ClpP, FRET peptide cleavage, 20 min | Potency, µM (highest dose often 57.5 µM), without a hit: top-dose activity change, negative = active | hit rate 1.9% among 340,000; active means well fitted falling curve with a large enough effect; inconclusive means small, poorly fitted or top-dose-only effect; inactive means no such curve, though single readings can be large or run the other way; further: the source files actives as falling curves though it sought activators and does not explain the sign; nearly all actives have a fitted effect of over 65% in size
Target sequence (P80244 whole entry, looked up): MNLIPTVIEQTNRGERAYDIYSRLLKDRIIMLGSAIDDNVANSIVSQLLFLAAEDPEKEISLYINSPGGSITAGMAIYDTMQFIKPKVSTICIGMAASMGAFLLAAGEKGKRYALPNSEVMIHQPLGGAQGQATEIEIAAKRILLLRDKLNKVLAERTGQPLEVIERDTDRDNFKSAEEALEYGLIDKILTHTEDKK
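Purified B. subtilis ClpP, 10 microg/mL final in Tris/HCl pH8 with KCl, BSA, glycerol and Tween-20, cleaved an Abz/nitrotyrosine-quenched decapeptide. Fluorescence (ex 320, em 430) was read at 0 and 20 min at room temperature. Delta was normalized to 5.8 microM ADEP and DMSO/no-enzyme controls.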
DT40 TDP1 CPT: DT40-hTDP1 cell growth loss with CPT | chicken DT40 Tdp1-/-;hTDP1 cells + 20 nM CPT, ATP luminescence, 48 h | Potency, µM (titrated, usually from 46.2 µM), without a hit: at the highest dose activity change, negative = growth inhibition, usual class: inhibitors | hit rate 12% among 420,000 | AID 686979; further: on the % scale 0 is the no-effect control and ±100 the full control effect; nearly all actives have a fitted effect of over 55% in size
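Cell growth measured by CellTiter-Glo luminescence after a minimum 48 h, 37 C compound exposure with 20 nM CPT in Tdp1-knockout DT40 cells stably expressing hTDP1, seeded 400/well; qHTS titration format.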
TDP1 block: TDP1 (human) enzyme inhibition; hit rate 0.28% among 350,000; Q9NUW8; AID 485290; Potency, µM (doses to about 130 µM), inactives show at the highest dose activity change, negative = inhibition, most hits filed as inhibitors; recombinant TDP1, AlphaScreen DNA substrate cleavage; further: on the % scale 0 is the no-effect control and ±100 the full control effect; nearly all actives have a fitted effect of over 40% in size
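Recombinant human Tdp1 (E. coli-expressed, 1 nM final) preincubated with compounds 15 min at room temperature, then 5'-biotin/3'-phosphotyrosine-FITC DNA substrate (15 nM final) added for 5 min. AlphaScreen beads (10 ug/ml final) added 10 min; cleavage lowers signal.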
DT40 TDP1 no CPT: qHTS for Inhibitors of human tyrosyl-DNA phosphodiesterase 1 (TDP1): qHTS in cells in absence of CPT; hit rate 15% among 420,000; Potency, µM (titrated, usually from 46.2 µM), for inactives: top-dose activity change, negative = growth inhibition, hits mostly inhibitors; DT40 Tdp1-/- hTDP1 cells, no CPT, ATP luminescence, 48 h; further: on the % scale 0 is the no-effect control and ±100 the full control effect; nearly all actives have a fitted effect of over 55% in size
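Cells were dispensed at 400 per well, compounds added by pin tool, plates incubated ≥48 hr at 37 °C, then CellTiter-Glo added for 30 min at room temperature before luminescence reading. Line: DT40 Tdp1-/- complemented with hTDP1; camptothecin omitted.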
Active calls of the source: *; ? = inconclusive; · = not tested or not shown; [ ] = remark or other dose. Unless noted, the call rests on the fitted dose curve; in most records, active means well fitted curve in the direction sought with a large enough effect; inconclusive means small, poorly fitted or top-dose-only effect, or another doubt; inactive means no such curve, though single readings can be large; an effect the other way counts as inactive or inconclusive. Potency means the concentration at half of the fitted maximal effect.

SMILES	ClpP mod	DT40 TDP1 CPT	TDP1 block	DT40 TDP1 no CPT
CCOC(=O)C[N+](CC)(CC)CC#Cc1ccccc1	-1%	9%	0%	-7%
CCOC(=O)c1ccc(N2C(=O)c3n[nH]c(-c4ccco4)c3C2c2ccc(C(=O)OC)cc2)cc1 (configuration not stated)	-3%	26µM*	5%	15µM*
CC[C@H](C)N(C)C(=O)c1cc2ccccc2c(-c2ccccc2Cl)n1	·	?	-4%[56.1 µM]	30µM*
Cc1cc(=O)n2nc(N3CCC(C(=O)Nc4ccc(Br)cc4F)CC3)sc2n1	-3%	?	3%	3%
CCCCc1cc(=O)oc2cc(C)cc(OCC(=O)O)c12	8.9µM*	-15%	4%	-5%
O=C(c1ccccc1)N(Cc1cccc(Br)c1)C1CCS(=O)(=O)C1 (configuration not stated)	-1%	-3%	3%	3%
CCCOc1ccc(-c2nc(C#N)c(NCCCn3ccnc3)o2)cc1	-26%	?	12%	18µM*
COc1cccc(C2=NS(=O)(=O)N(C)C(C(=O)Nc3cccc(O)c3)=C2)c1	0%	15µM*	14%	16µM*
Cc1ccc(Cl)cc1Nc1nc2ccccc2c2nncn12	-27%	?	2%	23µM*
O=C(C1Cc2ccccc2CN1C(=O)c1ccccc1)N1CCN(c2ccccc2)CC1 (configuration not stated)	·	-2%	35µM*	?
CN1CCN(C(=O)CCCN2C(=O)/C(=C/c3ccccc3)SC2=S)CC1	·	18µM*	0%	16µM*
CCOc1ccc(S(=O)(=O)N2CCC(C(=O)NCc3ccncc3)CC2)cc1Cl	·	-22%	·	-19%
Cc1ccc(NC(N)=S)cc1C	28µM*	?	0%	?
CCN(CC)S(=O)(=O)c1ccc(N/N=C(\C)c2cccnc2)nc1	0%	3%	·	-5%
COc1cc(Cn2c3ccc(NC(=O)NCc4ccc(F)cc4)cc3c(=O)n2C)ccc1F	4%	5.8µM*	·	5.2µM*
C#CCOCC1CNC(=S)O1 (configuration not stated)	0%	10%	·	-13%
O=C(Nc1ccc(Cc2nc3ccccc3s2)cc1)c1ccncc1	·	?	·	12µM*
CCN(Cc1ccccc1)C(=O)CN1C(=O)COc2ccc(S(=O)(=O)N(CC)CC)cc21	-11%	23µM*	2%	?
CCOc1ccc(Nc2nc(N3CCCC3)nc(N3CCN(c4ccc(OC)cc4)CC3)n2)cc1	·	?	6%	16µM*
CCc1cc2c(SCC(=O)Nc3ccc(NC(C)=O)cc3)ncnc2s1	0%	-20%	-3%	-25%
Cc1ccc(NS(=O)(=O)c2ccc(-n3cccn3)cc2)cc1C	0%	?	0%	?
COc1cc(S(=O)(=O)NCc2ccccn2)ccc1Cl	0%	?	·	?
Cc1ccccc1C(=O)NCC(=O)OCCOc1ccc(C(C)C)c(C)c1	-2%	-18%	·	-4%
C#CCOCCOCCOCCNc1nc(N2CCN(C(=O)[C@H]([C@@H](C)CC)n3cc([C@@H](N)CC(C)C)nn3)CC2)nc(N2CCN(C(=O)[C@H](Cc3ccc(O)cc3)n3cc([C@@H](N)CC(C)C)nn3)CC2)n1	2%	-17%	5%	-4%
COc1ccccc1N1CCN(c2ncnc3c2c(-c2ccccc2)cn3-c2cccc(Cl)c2)CC1	0%	?	3%	?
SMILES	ClpP mod	DT40 TDP1 CPT	TDP1 block	DT40 TDP1 no CPT
Cc1ccc(C)c(Nc2nc3c(S(=O)(=O)c4ccc(Br)cc4)nnn3c3ccsc23)c1	28µM*	18µM*	·	21µM*
CC(=O)c1cccc(NC(=O)c2ccc(N(C)S(C)(=O)=O)cc2)c1	-1%	-13%	5%	-26%
CN1c2ccccc2C(C)(C)C12C=Cc1cc(O)ccc1O2 (configuration not stated)	-1%	13µM*	7%	16µM*
Nc1ccnc2c1ncn2[C@@H]1O[C@H](CO)[C@@H](O)[C@H]1O	·	12µM*	4%	4.6µM*
CN(C)CCCN(Cc1ccccc1)C(=S)Nc1ccc(SC(F)F)cc1	4%	18µM*	3%	23µM*
CCCCNC(=O)CSC1=Nc2ccccc2C2=NC(CCC(=O)NCc3ccccc3OC)C(=O)N12 (configuration not stated)	-27%	?	2%	?
Cc1ncc(COC(=O)C(C)C)c2cc(C(=O)Nc3ccccc3C(F)(F)F)c(=O)oc12	3%	-13%	4%	-16%
COc1cccc(C(=O)COC(=O)c2n[nH]c(=O)c3ccccc23)c1	·	9%	3%	3%
CCOC(=O)c1ccc(NC(=O)CN(c2ccc(C)cc2)S(=O)(=O)c2ccc(OC)cc2)cc1	-7%	?	·	?
O=C(Nc1ccccc1Cl)C(Cl)C(=O)c1ccccc1 (configuration not stated)	·	15µM*	3%	13µM*
O=C(Nc1cccc(Cl)c1)N1CCN(C/C=C/c2ccccc2)CC1	0%	?	9%	-21%
O=C1c2ccccc2N2C(=O)c3ccccc3[C@H]2N1c1ccccc1	-15%	16µM*	-1%	18µM*
CCCCNC(=O)C1(C)CCCCCN1Cc1cccc2c(OC)cc(C(=O)OCC)cc12 (configuration not stated)	?	?	·	13µM*
CC(=O)c1cccc(NC(=O)C2CCN(S(=O)(=O)c3ccc(C)cc3)CC2)c1	-4%	2%	1%	-29%
CC(C)(C)NC(=O)CN1CCN(C(=O)CCl)CC1	0%	23µM*	-11%	21µM*
O=C(Nc1ccc(C(=O)OCc2cc(=O)n3c4c(sc3n2)CCCC4)cc1)c1cccc(F)c1	-1%	?	4%	?
COc1cc(OC)c(NC(=O)c2sc3ncn(CC(=O)N4CCOCC4)c(=O)c3c2C)cc1Cl	-6%	1%	1%	14%
COc1cccc(CNC(=O)c2ccc(NC(=O)N3CCCCc4ccccc43)cc2)c1OC	4%	?	7%	16µM*
COc1cc(-c2nc3cccc(C)n3c2NCC2CCCO2)ccc1O (configuration not stated)	-1%	-14%	4%	?
CCOC(=O)C1=CCCN(S(=O)(=O)c2ccc(C)cc2)C1	-6%	?	·	21µM*
CC(C)Oc1cccc(C(=O)Nc2ccc(Br)cc2F)c1	-3%	?	5%	16µM*
CCc1nc2ccc(C(=O)NCc3ccc4c(c3)OCO4)cn2c1N(C)C(=O)Cc1ccccc1	-3%	-36%	·	23µM*
Cc1ccc(NC(=O)CSCc2cc(=O)n3ccsc3n2)cc1	-3%	0%	0%	24%
COc1cc(NC(=O)c2cc(S(=O)(=O)N3CCCCC3)ccc2N2CCOCC2)cc(OC)c1	·	21µM*	0%	21µM*
CNC(=O)c1sc2ncccc2c1-n1cccc1	0%	-22%	5%	?
Cc1ccc(-n2nc(C(=O)NC(C)C)c(=O)n(C)c2=O)cc1	-3%	-16%	7%	-15%
CCCCc1nc(NCCN2CCOCC2)c(C#N)c2c1COC(C)(C)C2	-12%	-25%	7%	?
N#C/C(=C(/O)c1ccc(Cl)c([N+](=O)[O-])c1)c1nc2ccccc2[nH]1	-4%	15µM*	-1%	?
Clc1ccc(C(c2ccccc2)c2c[nH]c3ccccc23)s1 (configuration not stated)	-3%	·	-4%	·
